Hits are enriched below; roughly 27% of the tested compounds scored in any of these assays.
CYP2C9 inh = blockers of cytochrome P450 2C9 activity – biochemical, luminescence, ADME assay, primary screen; CYP2C9 Supersomes, luciferin-H conversion; inhibition, % at 5 µM; 20% of 96,000 active; AID 777, 2007;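 active means blocking of liver enzyme CYP2C9 beyond about 50% at 5 µM, limit read from the data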
Target sequence (P11712 whole entry, looked up): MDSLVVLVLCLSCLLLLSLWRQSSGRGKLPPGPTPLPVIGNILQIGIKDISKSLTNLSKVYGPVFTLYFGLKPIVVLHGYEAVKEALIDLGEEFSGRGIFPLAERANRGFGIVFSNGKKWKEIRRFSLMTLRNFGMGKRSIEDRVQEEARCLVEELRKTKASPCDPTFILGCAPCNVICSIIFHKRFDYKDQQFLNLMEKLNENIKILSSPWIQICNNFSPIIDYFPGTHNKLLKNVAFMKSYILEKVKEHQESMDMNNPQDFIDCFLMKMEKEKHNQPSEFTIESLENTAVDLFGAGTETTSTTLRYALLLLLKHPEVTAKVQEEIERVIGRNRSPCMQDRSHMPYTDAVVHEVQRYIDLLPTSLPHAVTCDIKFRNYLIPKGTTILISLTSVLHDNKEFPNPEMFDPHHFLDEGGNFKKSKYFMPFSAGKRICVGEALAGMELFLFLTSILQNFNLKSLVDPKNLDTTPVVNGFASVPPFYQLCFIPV
CYP2C9 act = human CYP2C9 activators, primary screen, biochemical, luminescence; Cytochrome P450 2C9 (Homo sapiens), P11712; recombinant CYP2C9, luciferin-H conversion; hits give high values; factor 1 = untreated enzyme, 0 = blocked; activation factor at 5 µM; 1.4% of 96,000 active;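 active means activation factor of 2 or more for CYP2C9 at a 5 µM dose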;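 further: 0 = sulfaphenazole-blocked wells and 1 = vehicle-only wells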
CYP2C19 inh = blockers of cytochrome P450 2C19 activity – biochemical, luminescence, ADME assay, primary screen; P33261; CYP2C19 Supersomes, luciferin-H EGE luminescence, 30 min; inhibition, % at 5 µM; 21% of 96,000 active;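 active means CYP2C19 inhibition above a set limit at 5 µM in the primary screen, cut at about 50% in these data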;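 further: plate controls were negative control wells for no effect and 2.5 mM tranylcypromine positive control for full effect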
Cav3 T inh = Cav3.2 calcium influx blockers – cell-based, Fluo-4 calcium fluorescence, FDSS, MLSMR library, primary screen | Voltage-dependent T-type calcium channel subunit alpha-1H (Homo sapiens), O95180 | 4% of 100,000 active | Cav3.2-expressing cells; hits give low values | B-score at 10 µM | AID 449739, 2010;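 active means single-dose well whose peak fluorescence ratio is a statistical outlier from its plate by either plate-standardised score or position-corrected B-score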
CYP2C19 act = human CYP2C19 activators, primary screen, biochemical, luminescence; 96,000 tested, under 10 active; activation factor at 5 µM; AID 1025, 2008; recombinant CYP2C19, luciferin-H EGE luminescence; hits give high values; 0 = fully inhibited enzyme, 1 = untreated enzyme; Cytochrome P450 2C19 (Homo sapiens), P33261;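 active means activation factor of at least 2 at 5 µM in the primary screen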;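 further: 0 = wells with 2.5 mM tranylcypromine and 1 = vehicle-only wells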
Numbers without * were called inactive; nt = no result shown.

SMILES	CYP2C9 inh	CYP2C9 act	CYP2C19 inh	Cav3 T inh	CYP2C19 act
CC1/C(=C\c2ccc(Cl)cc2)C(=O)C2CC1C2(C)C (stereo unspecified)	65*	0.4	77*	0.27	0.2
CCCn1c(SCC(N)=O)nc2c(c1=O)C1(CCCC1)Cc1ccccc1-2	5	1	-3	nt	1
CCOC(=O)Cn1c(-c2ccccn2)nc2ccccc21	1	1	51*	-0.096	0.5
C=CCn1c(CCNC(=O)c2ccccc2F)nnc1SCC(=O)Nc1nc(C)cs1	50*	0.5	31	nt	0.7
CCOC(=O)c1c2c(c(=S)n(-c3ccccc3)c1N)CCC2	54*	0.5	60*	-0.0053	0.4
COc1ccc(C(=O)OCC(=O)Nc2cc(C)on2)cc1S(=O)(=O)N1CCOCC1	0	1	-9	0.56	1.1
Cc1onc(-c2ccccc2)c1C(=O)N/N=C(\N)COc1ccc(Cl)cc1	74*	0.3	69*	-0.72	0.3
CCN(CC)c1ccc(C(=O)n2cnc3ccccc32)cc1	75*	0.3	85*	-3.5	0.2
CS(=O)(=O)N(CC(=O)NCc1ccco1)c1ccc(Cl)c(C(F)(F)F)c1	-28	1.3	24	-2	0.8
Cc1cc(NC(=O)CSc2ncnc3ccccc23)no1	22	0.8	22	0.34	0.8
Clc1ccc(CSc2cc3c(nn2)-c2ccccc2CC3)cc1	8	0.9	25	-2.3	0.8
Cc1onc(-c2c(F)cccc2Cl)c1C(=O)OCN1C(=O)c2ccccc2C1=O	42	0.6	56*	-2.2	0.4
CCOc1ccccc1N1CC(C(=O)Nc2nccs2)CC1=O (stereo unspecified)	-13	1.1	9	-0.19	0.9
Cc1nn(Cc2ccccc2Cl)c(C)c1N	8	0.9	75*	nt	0.3
COc1ccc(C(=O)COC(=O)CCN=C2NS(=O)(=O)c3ccccc32)cc1OC	27	0.7	74*	0.72	0.3
O=C(Nc1ccccc1-c1nc2ccccc2[nH]1)c1ccc(S(=O)(=O)N2CCCCC2)cc1	9	0.9	4	0.16	1
CCOc1ccc(N=c2scc(-c3ccccc3)n2CCO)cc1	48	0.5	68*	0.63	0.3
O=C(NC1=NCCS1)c1ccc(Br)s1	-1	1	-4	1.1	1
O=C(CSc1ccsc1[N+](=O)[O-])NCCc1ccc(Cl)cc1	8	0.9	-4	-0.57	1
COc1ccc(C(=O)CSc2cc(C)nc3nc(C)nn23)cc1OC	2	1	-2	-0.036	1
O=c1[nH]c(=O)n(C2CCCO2)cc1F (stereo unspecified)	nt	nt	nt	0.4	nt
CCOc1ccc(N(CC(=O)Nc2ccc(OC)cc2)S(=O)(=O)c2c(C)noc2C)cc1	8	0.9	7	0.32	0.9
CC(C)CCn1cnc2c(c1=O)c1nc3ccccc3nc1n2Cc1ccc2c(c1)OCO2	4	1	7	0.41	0.9
O=C(NCCc1ccccc1)NC1CCCCC1	16	0.8	59*	-0.22	0.4
Cc1ccc(CC(=O)NCC(C)C)cc1	15	0.8	79*	-0.67	0.2
SMILES	CYP2C9 inh	CYP2C9 act	CYP2C19 inh	Cav3 T inh	CYP2C19 act
O=S1(=O)[C@H]2C[C@@H]3CC[C@]2(CN1Cc1cccc(F)c1)O3	nt	nt	nt	0.2	nt
COc1cc(NC(=O)C2CCCN(S(=O)(=O)c3ccc4c(c3)oc(=O)n4C)C2)cc(OC)c1 (stereo unspecified)	8	0.9	14	0.22	0.9
COc1ccc(N=CC2=C(Nc3ccc(OC)cc3)c3c(C)nn(-c4ccccn4)c3CC2)cc1	nt	nt	nt	-4.2*	nt
CCOC(=O)c1c(C)[nH]c(C(C)=O)c1C	56*	0.4	51*	0.5	0.5
O=C(Oc1c(CN2CCOCC2)cc(Cl)c2cccnc12)c1ccc(F)cc1	62*	0.4	34	-4.1	0.7
C=C1CCN([C@H](C(=O)NCc2ccc(Cl)cc2)C(C)C)S(=O)(=O)c2ccccc21	nt	nt	nt	-0.95	nt
Cc1cc2ccc(C)c(C)c2nc1SCC#N	10	0.9	4	-0.15	1
O=C(CCl)N(c1ccc(Cl)cc1)c1c[nH]c2ccccc12	82*	0.2	90*	-3.2	0.1
O=S1(=O)N=C(N2CCc3ccccc3C2)c2ccccc21	-20	1.2	40	1.6	0.6
COc1ccccc1CCNC(=O)c1cnn2c(C(F)F)cc(C)nc12	-60	1.6	77*	0.86	0.2
O=C(c1ccco1)N1CCN=C1SCc1cccnc1	-7	1.1	12	0.95	0.9
O=C(CN1CCN(S(=O)(=O)c2ccc(Br)cc2)CC1)Nc1ccc(F)cc1F	-3	1	54*	nt	0.5
CCOP(=O)(OCC)C(C#N)=C1SCN(c2ccc(Cl)cc2)CS1	61*	0.4	32	0.12	0.7
Cc1nc2sc(C(c3cccc(F)c3)N3CCCC(C)C3)c(O)n2n1 (stereo unspecified)	-21	1.2	12	0.27	0.9
O=c1c(/C=C(\O)c2ccccc2)nc2ccccc2n1-c1ccccc1	34	0.7	46	0.0067	0.5
CCC(C)NC(=O)CC(NS(=O)(=O)c1ccc(Cl)cc1)c1ccco1 (stereo unspecified)	20	0.8	75*	-0.015	0.3
CCCc1ccc(-c2cc(C(=O)NN3CCOCC3)c3ccccc3n2)cc1	87*	0.1	39	0.24	0.6
Cc1ccc(C(=O)N/C(=C/c2ccco2)C(=O)Nc2cccc(C)c2)cc1	90*	0.1	51*	-0.19	0.5
Cc1sc(-c2ccccn2)nc1OC(=O)c1ccc(Cl)cc1	-3	1	-10	0.8	1.1
Cc1ccc(C)c(N2CCN(C(=O)CN(C)S(=O)(=O)c3ccc4c(c3)CCC(=O)N4)CC2)c1	82*	0.2	51*	nt	0.5
CCN(CCCn1c(SCC#N)nc2ccccc2c1=O)c1ccccc1	93*	0.1	77*	-5.4*	0.2
CCN(CC)CCNc1nc2cc(OC)c(OC)cc2c2nc(-c3ccccc3)nn12	-25	1.3	-4	0.014	1
CCCCSc1nnc(CSc2nc3nc(C)cc(C)n3n2)o1	6	0.9	40	-0.36	0.6
CCCCNC(=O)c1onc(CSc2cc(C)ccc2C)c1C(=O)O	78*	0.2	10	-2	0.9
Cc1oc(=O)c(NC(=O)c2cccc(Cl)c2)cc1C(=O)c1ccccc1	6	0.9	25	-0.39	0.8
Cc1ccc(C(=O)Nc2ccc(O)c(C(=O)O)c2)o1	-8	1.1	9	-0.33	0.9
Cc1cc(C)nc(SCC(=O)N/N=C\c2sccc2C)n1	20	0.8	55*	-2.3	0.4
